{"source": "PubChem BioAssay (NCI)", "note": "This is part of a sample that, as a whole, favours compounds with a hit. Of some 79,000 tested, about 15% had one in any assay. Values without a mark were called inactive. Calls of active or inactive are those of the source. Rule as the data show it: active = growth inhibition above about 70%; inactive = the rest."}
{"experiment": "NCI Yeast Anticancer Drug Screen. Data for the CLN2oe strain (AID 163);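 also: 0% = growth of vehicle-only control cultures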", "details": "S. cerevisiae CLN2oe strain, at 11.0 µM, stronger effect = higher value", "method_in_brief": "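Values reflect how much compound exposure reduced yeast growth, referenced to vehicle-exposed cells. Assay organism is a strain with a defined genetic change affecting cell-cycle control.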"}
{"smiles": "CCOP(=O)(OCC)C(Cc1ccccc1)N=C(c1ccccc1)c1ccccc1", "note": "(stereo not drawn)", "growth inhibition": "-21%"}
{"smiles": "CCc1ncnc2cc(OCC3CO3)c(OC)cc12", "note": "(stereo not drawn)", "growth inhibition": "27%"}
{"smiles": "CCOC(=O)[C@H]1Nc2ccccc2C2c3ccccc3CC21", "note": "(stereo partly drawn)", "growth inhibition": "11%"}
{"smiles": "O=CNc1ccc2c(c1)C(=O)c1ccccc1-2", "growth inhibition": "18%"}
{"smiles": "CCOc1ccc2c(c1)c(CC(=O)O)cn2C", "growth inhibition": "6%"}
{"smiles": "OC1CSCCCSCCSCCCSC1", "growth inhibition": "3%"}
{"smiles": "N#Cc1c(N)[nH]c2ccc(Sc3ccccc3)cc12", "growth inhibition": "12%"}
{"smiles": "Cc1ccc(-c2ccc(Nc3c4ccccc4nc4ccccc34)cc2)cn1", "growth inhibition": "29%"}
{"smiles": "c1ccc2c(c1)NC(NC1Nc3ccccc3N1)N2", "growth inhibition": "-9%"}
{"smiles": "OC(COc1cccc2ccccc12)CN1CCOCC1", "note": "(stereo not drawn)", "growth inhibition": "61%"}
{"smiles": "CCC/C(Cl)=N\\OC(=O)Nc1ccc(Br)cc1", "growth inhibition": "84% (active)"}
{"smiles": "COc1ccc(/C=C2\\SC(=S)N(/C=C/c3nc4ccccc4[nH]c3=O)C2=O)cc1OC", "growth inhibition": "7%"}
{"smiles": "O=C(NNc1ccnc2cc(Cl)ccc12)/C(=C\\c1ccccc1Cl)NC(=O)c1ccccc1", "growth inhibition": "70% (active)"}
{"smiles": "CSC1=NNC(SC)=NN1", "growth inhibition": "15%"}
{"smiles": "Cc1c(C2=C(Br)C(=O)N(C)C2=O)c(=O)n(C)c(=O)n1C", "growth inhibition": "1%"}
{"smiles": "NCCNc1ccc(NCCN)c2c1C(=O)c1c(O)ccc(O)c1C2=O", "growth inhibition": "32%"}
{"smiles": "Cn1c(=O)c(-c2ccccc2)c(N=[N+]=[N-])c2ccccc21", "growth inhibition": "13%"}
{"smiles": "CCCCCCCCCCCCCCCCCCOCC(O)COP(=O)(O)OCC1OC(n2cc(F)c(=O)[nH]c2=O)CC1O", "note": "(stereo not drawn)", "growth inhibition": "60%"}
